This is one part of a sample in which hits are shown more often than they occur.
KDM5B inh: Primary screen for KDM5B Histone Demethylases FDH-coupled qHTS. Lysine-specific demethylase 5B (Homo sapiens), Q9UGL1. KDM5B demethylase, FDH-coupled NADH fluorescence (FDH is formaldehyde dehydrogenase). Potency, µM (highest dose often 57.7 µM), most hits filed as inhibitors. 220,000 tested, 2.6% active. AID 1347165, 2019; active = well fitted inhibition curve with a large enough effect; also: 0% is about no effect; nearly all actives have a fitted effect of over 70% in size
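Here, H3K4me3 peptide (12.5 µM in substrate mix) is demethylated by KDM5BΔAP, 200 nM final, after 10 min compound exposure. Formaldehyde product is coupled through FDH (0.25 U/mL in mix) to NADH fluorescence; 30-min ΔRFU feeds dose-response curves.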
Active calls of the source: *; i = inactive. Potency is read from the fitted curve at half-maximal effect.

SMILES	KDM5B inh
CN(CC(=O)NC(=O)NCc1ccco1)Cc1cccc(Cl)c1Cl	i
COc1ccccc1Nc1ncc2c(n1)CN(C(=O)c1ccnn1C)CCN2	i
COCCNC(=O)c1ccc2c(c1)C1(CCN(CC3CC3)C1)CN2Cc1ccccc1 (stereo unspecified)	35.5µM*
Cc1cc(C)cc(NC(=O)c2cnn3c2NC(C(=O)O)=CC3/C=C/c2ccccc2)c1 (stereo unspecified)	i
CC1CCC(NC(=O)c2cc(C3CC3)nc3ccccc23)CC1 (stereo unspecified)	i
COc1ccccc1N1CCN(c2ncncc2-c2nc(-c3ccccc3)no2)CC1	i
COc1ccc(C(=O)NCc2nnc3cc(-c4nc(C(C)C)no4)ccn23)cc1F	10µM*
CCc1ccc(OCCNC(=S)NC23CC4CC(CC(C4)C2)C3)cc1	i
CCc1ccc(NC(=O)c2nc3ccccc3nc2N2CCOCC2)cc1	i
Cc1cccc(C(=O)Oc2cccc(Br)c2)c1C	i
CCCCCC(=O)Nc1nc2c(s1)C[C@@H]1[C@](C)(CO)[C@H](O)CC[C@@]1(C)[C@@H]2CC(=O)NCCc1ccc(OC)c(OC)c1	i
COc1ccc(C(C)=O)cc1CC(=O)NCc1nnc2ccccn12	i
N#Cc1cc([N+](=O)[O-])ccc1Nc1ccc2c(c1)CCC2	i
COc1ccc2nc([C@H]3CCN(C(C)C)C3)[nH]c2c1	31.6µM*
Cc1cccc2c1nc1n2[C@@H](CNC(=O)c2ccc(F)cc2)COC1	i
COc1ccccc1NC(=O)Cn1c(C)ccc(NC(=O)Nc2ccc(C)cc2)c1=O	17.8µM*
NC1CCc2nn(CC(=O)NCCOc3ccccc3)c(=O)n2CC1 (stereo unspecified)	i
CCc1ccc(NC(=O)c2cc3n(n2)CC(c2ccc4c(c2)OCO4)OC3)cc1 (stereo unspecified)	31.6µM*
COc1cccc(NC(=O)CN(C)CC(=O)Nc2ccccc2C)c1	i
O=C(C1=Cc2cc(Cl)ccc2OC1)N1CCN(S(=O)(=O)c2cc(F)ccc2F)CC1	i
Cc1c(C(=O)c2ccccc2)oc2ccc(N)cc12	i
COc1ccccc1-c1nocc1CCC(=O)O	i
O=C(C1CC1)N1CCC2(CC1)NCCc1c2[nH]c2ccccc12	i
N#Cc1ccc(CN2CCn3c(nnc3C3CCCNC3)C2)cc1 (stereo unspecified)	20µM*
COc1ccc(C(=O)/C=C/c2ccc(OCC(=O)O)c(OC)c2)cc1F	i
SMILES	KDM5B inh
O=C1NCCOCCN(C(=O)Cc2c[nH]c3ccccc23)[C@H]2CCC[C@@H]12	i
Cc1csc(NC(=O)C2CC(=O)N(c3n[nH]c4ccccc34)C2)n1 (stereo unspecified)	i
Cc1noc(CN2CCc3nc(-c4ccc(F)cc4F)[nH]c3C2)n1	31.6µM*
CC(=O)N1CCCN(c2ncnc3c2CN(C2CCCNC2)C(=O)CN3C)CC1 (stereo unspecified)	50.1µM*
CN(Cc1ccc(Br)cc1)C(=O)CN1CCCC1c1ccc2c(c1)OCCO2 (stereo unspecified)	i
CCC(CO)NC(=O)c1nn(-c2ccccc2F)nc1CO (stereo unspecified)	i
Clc1ccc(CN2CCC[C@H]2c2nc(-c3ccc(N4CCOCC4)nc3)no2)cc1	35.5µM*
C=C(C)CN(CC)C(=O)Cc1csc(C(C)C)n1	i
COc1ccc(OCC(=O)NCc2nc(-c3ccc(OC)cc3)no2)cc1	i
CN1CCN(C(=O)CN2CCN(C(C(=O)O)c3cn(CC(=O)O)c4cc(F)ccc34)CC2)CC1 (stereo unspecified)	i
O=C(Nc1ccc(Oc2ccccc2)cc1)c1n[nH]c(=O)c2ccccc12	i
Cc1nc(CN2CCN(S(=O)(=O)c3ccc(Cl)cc3)CC2)cs1	i
CN(C)c1ncc2c(n1)C(C)(C(=O)NCc1ccc3c(c1)OCO3)CCC2 (stereo unspecified)	31.6µM*
CC(C)(C)C(=O)Nc1cccc(CN2CCSCC2)c1	i
O=C(Nc1ccc(NC(=O)C2CCN(c3nc4ccccc4o3)CC2)cc1)C1CC1	i
COc1cc(C#N)ccc1OCc1ccccc1	i
COc1ccc(C)cc1CC(=O)NCc1nnc2ccccn12	i
CCNc1nc2c(c(=O)[nH]c(=O)n2C)n1CCOc1ccccc1	i
CC(C)C1=C(O)C2(CC2c2ccc(-c3ccccc3)cc2)C(C)CC1 (stereo unspecified)	i
CN1CCN(c2nc3c(c(=O)[nH]2)CCN(Cc2ccc(F)cc2F)CC3)CC1	i
Cc1oc(-c2ccccc2)nc1CC(=O)NC1CCCCC1	i
O=C(Nc1ccc(Cl)cc1F)N1CCc2nc3cc[nH]n3c(=O)c2C1	31.6µM*
Cc1ccc(NC(=O)C2(c3ccccc3)CCCC2)cc1	i
O=C(c1ccc(N2CCCN(Cc3ccc(Cl)cc3)C2=O)cc1)N1CCOCC1	i
CN1C(=O)c2cccn2CC1CNC(=O)c1cc(-c2ccccc2)n[nH]1 (stereo unspecified)	i
CCN1CCN(C(=O)c2cccc(NC(=O)c3nnc(COc4cc(C)cc(C)c4)s3)c2)CC1	i
CN(c1ccccc1)c1cc(=O)c2ccnc(-c3ccncc3)c2o1	i
Cc1cc(=O)n(CC(=O)Nc2cccc(Cl)c2)c(N2CCc3ccccc3C2)n1	12.6µM*
